Results on 18 compounds are retold here after PubChem BioAssay (NCATS).

Molecules are shown by their SMILES. “And” between values parts separate entries of the source, which are not always exact repeats. Equal entries are not always repeated. Inconclusive results are not listed. A number with no mark means an inactive call. The source made the active and inactive calls. Calls follow the shape of the dose curve; as a rule, active = well fitted curve in the direction sought with a large enough effect; inconclusive = small, poorly fitted or top-dose-only effect, or another doubt; inactive = no such curve, though single readings can be large; an effect the other way counts as inactive or inconclusive.

In general, viability refers to a read-out of living cells in per cent, often relative to untreated cells.

Assay [1] deals with Cellular tumor antigen p53 (Homo sapiens) (UniProt P04637). As to the kind of experiment: Primary qHTS for small molecule compounds that upregulate eGFP-tagged delta133p53alpha (in N-terminal) cells. (AID 2060322).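 Also: 0% = DMSO vehicle and 100% = reference activator; nearly all actives have a fitted effect of over 75% in size.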 The note with it: NCI-H358 eGFP-delta133p53alpha fluorescence, 24 h; activation: stronger effect = higher value. Summed up: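 NCI-H358 cells pre-induced 24 h with 10 ng/ml doxycycline to express N-terminal eGFP-delta133p53alpha, then dosed 24 h at 37C without doxycycline; fixed, Hoechst-stained, GFP intensity by laser scanning cytometry, normalized to DMSO (0%) and 57.5 uM 5-azacytidine (100%).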
Cellular tumor antigen p53 (Homo sapiens), sequence (P04637 whole entry, looked up): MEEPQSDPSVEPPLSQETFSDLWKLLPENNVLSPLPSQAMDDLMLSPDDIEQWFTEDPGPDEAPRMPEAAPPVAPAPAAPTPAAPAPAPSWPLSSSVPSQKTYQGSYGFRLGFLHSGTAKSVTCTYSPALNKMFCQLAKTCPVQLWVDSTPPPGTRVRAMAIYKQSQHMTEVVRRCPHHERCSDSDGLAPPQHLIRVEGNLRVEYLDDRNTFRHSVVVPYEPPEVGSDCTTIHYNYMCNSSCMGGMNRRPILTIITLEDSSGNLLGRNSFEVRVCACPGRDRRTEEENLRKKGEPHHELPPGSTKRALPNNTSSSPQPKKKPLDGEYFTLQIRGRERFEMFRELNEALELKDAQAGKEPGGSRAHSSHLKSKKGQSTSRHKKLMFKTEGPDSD
For orientation: In qHTS, concentration-response curves come from the screen itself.

The target in assay [2] is Aldehyde dehydrogenase, mitochondrial (Homo sapiens) (UniProt P05091). As to the kind of experiment: qHTS for Inhibitors of the Aldehyde Dehydrogenase Family (ALDH2) Primary screen (AID 2061308).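 Also: plate controls were vehicle for no effect and reference inhibitor for full effect; nearly all actives have a fitted effect of over 55% in size.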 Conditions: ALDH2 enzyme inhibition qHTS, 1536-well; series mostly up to 56 µM.
Assay [3] has as its target Retinaldehyde dehydrogenase 3 (Homo sapiens) (UniProt P47895). As to the kind of experiment: qHTS for Inhibitors of the Aldehyde Dehydrogenase Family (ALDH1A3) Validation screen (AID 2061312). Also: % is scaled to controls: 0 for no effect and ±100 for the full control effect; nearly all actives have a fitted effect of over 45% in size. The note with it: ALDH1A3 enzyme inhibition qHTS validation, fluorescence; series mostly up to 84.7 µM.
Assay [4] has the same target. As to the kind of experiment: qHTS for Inhibitors of the Aldehyde Dehydrogenase Family (ALDH1A3) Primary screen (AID 2061315).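 Also: plate controls were DMSO vehicle for no effect and reference inhibitor for full effect.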 Conditions: ALDH inhibition qHTS; series mostly up to 56 µM.
A short description of assay [5]: BET inhibitor-based combinations targeting novel dependencies in MECOM-rearranged (r) AML: SET-2 cell line (AID 2202231).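 Also: plate controls were DMSO treated cells for no effect and wells without cells for full effect; nearly all actives have a fitted effect of over 35% in size.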 The note with it: SET-2 AML cells viability, CellTiter-Glo luminescence, 48 h; viability: stronger effect = lower value, concentration not given here. The method, boiled down: (§1)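 500 cells/well; 11-pt dose curve; 48 h, standard incubator; CellTiter-Glo luminescence after 15 min RT; DMSO/empty-well normalization; AUC plus Z-AUC (mean-centered within each line).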
On the technique in general: ATP-based viability assays read luminescence as a measure of living cells.

A short description of assay [6]: BET inhibitor-based combinations targeting novel dependencies in MECOM-rearranged (r) AML: HNT-34 cell line (AID 2202234). Also: nearly all actives have a fitted effect of over 35% in size. Also: potency is read from the fitted curve at half-maximal effect. The note with it: HNT-34 AML viability, CellTiter-Glo luminescence, 48 h; series mostly up to 46 µM. The method, boiled down: (§2)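 Cells were plated at 500 per well and exposed to each drug across an 11-point dose range for 48 hr at standard incubator conditions. Viability was read by CellTiter-Glo luminescence, and activity was expressed as AUC and per-cell-line Z-transformed AUC.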

Assay [7] in a line: BET inhibitor-based combinations targeting novel dependencies in MECOM-rearranged (r) AML: AML-191 cell line (AID 2202236; also: nearly all actives have a fitted effect of over 35% in size; also: potency is read from the fitted curve at half-maximal effect). Conditions: AML-191 viability, CellTiter-Glo luminescence, 48 h; series mostly up to 46 µM. Summed up: as §1
Assay [8] is described as follows: BET inhibitor-based combinations targeting novel dependencies in MECOM-rearranged (r) AML: AML-194 cell line (AID 2202237; also: nearly all actives have a fitted effect of over 40% in size; also: potency is read from the fitted curve at half-maximal effect). The note with it: AML-194 (MECOM-r AML) viability, CellTiter-Glo, 48 h; series mostly up to 46 µM. Summed up:
as §1

Assay [9] in a line: BET inhibitor-based combinations targeting novel dependencies in MECOM-rearranged (r) AML: UCSD-AML1 cell line (AID 2202235). Also: nearly all actives have a fitted effect of over 40% in size. Also: potency is read from the fitted curve at half-maximal effect. Conditions: UCSD-AML1 AML cells viability, CellTiter-Glo, 48 h; series mostly up to 46 µM. The method, boiled down:
as §2

Assay [10] is described as follows: BET inhibitor-based combinations targeting novel dependencies in MECOM-rearranged (r) AML: OCI-AML3 cell line (AID 2202232). Also: nearly all actives have a fitted effect of over 35% in size. Also: potency is read from the fitted curve at half-maximal effect. Conditions: CellTiter-Glo luminescence, 48 h; Potency: OCI-AML3 viability; series mostly up to 46 µM. Summed up:
as §1

Assay [11] can be described thus: BET inhibitor-based combinations targeting novel dependencies in MECOM-rearranged (r) AML: MV-4-11 cell line (AID 2202233). Also: nearly all actives have a fitted effect of over 45% in size. Also: potency is read from the fitted curve at half-maximal effect. The note with it: MV-4-11 AML viability, CellTiter-Glo luminescence, 48 h; series mostly up to 46 µM. Summed up: as §2

As for `C=C1[C@H](CO)[C@@H](O)C[C@@H]1n1cnc2c(=O)[nH]c(N)nc21`, the activation in [1] is -3.34%. Besides, the Potency entry in assay [2], in [3], in [4], in assay [6] and in assay [8] was “inactive” in each case. Further, the viability in [5] is 117%. Besides, the Potency in [7] is 18.6 µM (active).

As for `CCCCOc1nc(N)c2c(n1)N(Cc1cccc(CN3CCCC3)c1)CC(=O)N2`, the activation in [1] was 5.73%. Moreover, the Potency result in assay [2], in [3], in assay [4], in assay [9] and in assay [7] was “inactive” each time. Besides, the viability in [5] is 111%.

Regarding `Cc1cc(Nc2ncnc3ccc(-c4ccc(CNCCS(C)(=O)=O)o4)cc23)ccc1Oc1ccn2ncnc2c1`, in [1], the activation is 23.7% and 4.3%. Also, the Potency entry in [2], in assay [3], in [4], in [6], in assay [7] and in assay [8] was “inactive” throughout. In addition, the viability in assay [5] was 75.4%.

As to `CCCCn1c(=O)n(Cc2ccccc2F)c(=O)c2[nH]c(Cc3ccc(NC(C)=O)cc3)nc21`, in [1], the activation is 0.477%. Also, the Potency entry in [2], in [3], in assay [4], in assay [10], in [11] and in [9] was “inactive” each time. Besides, the Potency entry in [7] and in [8] was “inactive” each time.

As to `CCCc1cc(C)[nH]c(=O)c1CNC(=O)c1cc(-c2ccnc(N3CCN(C)CC3)c2)cc2c1cnn2C(C)C`, the activation in assay [1] is -12.3%. Besides, the Potency entry in assay [2], in [3] and in assay [4] was “inactive” throughout. Besides, in [11], the Potency was 23.5 µM (active).

Take `CCc1nc(-c2cccc(C)c2)c(-c2ccnc(NC(=O)c3ccccc3)c2)s1`: the activation in [1] is 17.2%. Moreover, the Potency result in [2], in assay [3] and in assay [4] was “inactive” throughout. Moreover, the values for the Potency in assay [10] and in [11] were 0.0093 µM (active) and 10.5 µM (active), respectively.

Take `CCNC1(C(N)=O)CCN(c2ncnc3c2nc(-c2ccccc2Cl)n3-c2ccc(Cl)cc2)CC1`: the activation in [1] is 0.477%. Moreover, the Potency result in [2], in assay [3], in assay [4], in assay [10] and in assay [9] was “inactive” throughout. In assay [6], the Potency is 26.3 µM (active).

As for `CC(C)N(CCCNC(=O)Nc1ccc(C(C)(C)C)cc1)C[C@H]1O[C@@H](n2ccc3c(N)ncnc32)[C@H](O)[C@@H]1O`, the activation in [1] was -20% and -29.1%. The Potency result in assay [2], in [3], in assay [4], in assay [6], in assay [7] and in assay [8] was “inactive” throughout. Besides, the viability in assay [5] was 93.2%.

Regarding `NC1(C(=O)N[C@@H](CCO)c2ccc(Cl)cc2)CCN(c2ncnc3[nH]ccc23)CC1`, the activation in [1] was 7.49%. The Potency result in assay [2], in assay [3] and in [4] was “inactive” in each case. In addition, the Potency is 6.61 µM (active) in assay [10], 4.17 µM (active) in assay [11] and 1.48 µM (active) in assay [9].

For the compound `CC(C)n1cnc2c(NCCc3ccc(O)cc3)nc(-c3csc4ccccc34)nc21`, in [1], the activation was 28% and 17.7%. Besides, the Potency result in assay [2], in [3] and in assay [4] was “inactive” in each case. For the same compound, the Potency in assay [10], in [7] and in assay [8] was 20.9 µM (active) each time.

As to `CC[C@H](CC#N)OC(=O)N[C@@H](C)c1cccc(NC(=O)Nc2ccc(-c3cnco3)c(OC)c2)c1`, in assay [1], the activation was 7.84% and -10.5%. Further, the Potency entry in assay [2], in [3] and in assay [4] was “inactive” each time. Further, the Potency in [10] is 0.468 µM (active); in assay [11] it was 0.235 µM (active); in assay [6], 0.525 µM (active); in assay [9] it was 0.296 µM (active).

With `COc1cc(C)c(Sc2cnc(NC(=O)c3ccc(CNC(C)C(C)C)cc3)s2)cc1C(=O)N1CCN(C(C)=O)CC1` (stereo unspecified), the activation in [1] was -11.2% and 19.6%. The Potency result in assay [2], in [3] and in [4] was “inactive” each time. Besides, the Potency in assay [10] was 20.9 µM (active); in assay [11], 7.42 µM (active); in assay [6], 16.6 µM (active); in assay [9] it was 16.6 µM (active); in assay [7], 16.6 µM (active); in assay [8], 14.8 µM (active).

Consider `Cn1cc(-c2cnn3c(N)c(Br)c([C@@H]4CCCNC4)nc23)cn1`, for which the activation in assay [1] was 3.82%. For the same compound, the Potency result in assay [2], in [3] and in assay [4] was “inactive” in each case. Also, the Potency in assay [11] was 0.468 µM (active).

As to `COc1cc2c(cc1-c1c(C)noc1C)ncc1[nH]c(=O)n([C@H](C)c3ccccn3)c12`, the activation in assay [1] was 5.5% and 9.55% and -13.4%. Besides, the Potency entry in assay [2], in [3] and in assay [4] was “inactive” throughout. Moreover, the Potency in assay [10] is 0.468 µM (active); in [11], 0.417 µM (active).

For `CCC1=C(C)CN(C(=O)NCCc2ccc(S(=O)(=O)NC(=O)NC3CCC(C)CC3)cc2)C1=O` (stereo unspecified), the activation in assay [1] was -11% and 10.7% and 1.91%. The Potency entry in [2], in [3], in assay [4], in assay [11], in [6] and in [9] was “inactive” each time. Further, the Potency entry in assay [7] and in [8] was “inactive” throughout.

With `Cn1cc(-c2ccc3nnc(C(F)(F)c4ccc5ncccc5c4)n3n2)cn1`, the activation in assay [1] was -10% and 1.43%. For the same compound, the Potency entry in assay [2], in assay [3], in assay [4], in assay [9] and in [8] was “inactive” in each case. Also, the viability in [5] was 106%.

Take `COc1ccc2c(Oc3ccc(NC(=O)c4c(C)n(CC(C)(C)O)n(-c5ccccc5)c4=O)cc3F)ccnc2c1`: the activation in [1] was -9.3% and -1.91%. The Potency result in [2], in [3], in assay [4] and in assay [9] was “inactive” each time. In addition, the figures for the Potency in assay [11] and in assay [6] were 0.209 µM (active) and 4.68 µM (active), respectively.

With `c1cc(OCCN2CCCCC2)cc(-c2n[nH]c3ccc(-c4ncn[nH]4)cc23)c1`, in assay [1], the activation was 5.89% and 12.9%. Also, the Potency entry in [2], in assay [3] and in assay [4] was “inactive” throughout. Besides, the Potency was 1.86 µM (active) in assay [11], 14.8 µM (active) in assay [6] and 13.2 µM (active) in [9].
